# Results published in PubChem BioAssay AID540335 (Broad Institute, 2011).
# Screen size: about 1,300 compounds; about 270 (21%) were called active.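 How the source made its calls: active means dose-dependent rise or fall in viability, either side of zero, with half-maximal concentration at or below a set limit; inconclusive means flat curve at 30 to 70% viability loss, or poor fit; inactive means flat within 30% either way, or potency beyond limit.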 Not all results are given here. Entries with a potency or affinity are not part of this list.
# Experiment: A375 melanoma cell viability reduction, dose response, counter-screen for MITF modulator project, cherry-pick samples, set 2 (AID 540335);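 further: A375 human melanoma cells which do not depend on MITF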
# Settings: CellTiter-Glo ATP luminescence, 24 h; series mostly up to 35 µM
row,Compound,outcome
1,CCn1c(=O)c([N+](=O)[O-])c(Cl)c2ccccc21,inactive
2,COc1ccc(C(=O)/C=C/C(=O)N(CC(=O)NC2CCCCC2)Cc2cccs2)c(O)c1,inactive
3,Cc1cnc(NC(=O)c2nn(C)cc2[N+](=O)[O-])s1,inactive
4,Cn1cc(C(=O)N/N=C/c2c(O)ccc3ccccc23)ccc1=O,inactive
5,O=C(CSCC(=O)Nc1ccccc1)N/N=C/c1c(O)ccc2ccccc12,inactive
6,CCc1ccccc1NC(=O)CN(C)C(=O)Cn1ncc(Cl)c(Cl)c1=O,inactive
7,CC(=O)N(C)C1=C(N2CCOCC2)C(=O)c2ccccc2C1=O,inactive
8,COC(=O)c1ccc2c(c1O)C(=O)c1ccccc1C2=O,inactive
9,CCN(CC)CCNC(=O)c1ccc(NC(=O)c2cn(-c3ccccc3)nc2-c2cccs2)cc1,inactive
10,CCS(=O)(=O)c1ccc(N=Nc2ccc(O)c3ncccc23)c(OC)c1,inactive
11,O=[N+]([O-])c1ccc(-n2nnnc2-c2ccccc2)c([N+](=O)[O-])c1,inactive
12,CCN1CCN(c2ccc(S(=O)(=O)N3CCCCC3)cc2NC(=O)/C=C/c2ccc([N+](=O)[O-])cc2)CC1,inactive
13,CCN1CCN(c2ccc(S(=O)(=O)N3CCCCC3)cc2NC(=O)/C=C/c2cccc(OC)c2OC)CC1,inactive
14,O=C(N/N=C/c1ccc([N+](=O)[O-])s1)C(O)c1ccccc1 (stereo not given),inactive
15,CC(/C=N/NC(=O)c1cc(-c2ccncc2)nc2ccccc12)=C\c1ccco1,inactive
16,CN1CCN(C2=C(NS(=O)(=O)c3ccccc3)C(=O)c3ccccc3C2=O)CC1,inactive
17,O=C1C(Nc2ccccc2)=C(N2CCCCC2)C(=O)c2ccccc21,inactive
18,CCN1c2ccccc2NC2C1C(C(C)=O)C(=O)N2c1ccc(Cl)cc1 (stereo not given),inactive
19,COC1=C(Nc2ccccc2)C(=O)c2ccccc2C1=O,inactive
20,C=CCNC1=C(Cl)C(=O)c2ccccc2C1=O,inactive
21,COC1=C(Nc2ccc(O)cc2)C(=O)c2ccccc2C1=O,inactive
22,CCNC1=C(Cl)C(=O)c2ccccc2C1=O,inactive
23,CCc1ccc(NC2=CC(=O)C(=O)c3ccccc32)cc1,inactive
24,O=C(NC1=C(Nc2ccc(Cl)cc2)C(=O)c2ccccc2C1=O)c1ccccc1,inactive
25,COc1ccc(C(=O)/C=C/C(=O)N(CC(=O)NC2CCCCC2)CC2CCCO2)c(O)c1 (stereo not given),inactive
26,CC1=NNC(=O)/C1=C\c1cn(-c2ccccc2)nc1-c1ccc(F)cc1,inactive
27,Cc1ccc(-c2c[n+](Cc3ccc(Cl)c(Cl)c3)c3n2CCC3)cc1,inactive

row,Compound,outcome
1,COc1cc(/C=C/C(=O)c2ccc3c(c2)OCCO3)cc(Br)c1OCC(=O)N(C)C,inactive
2,O=C(/C=C\c1ccccc1)NCC(=O)N/N=C/c1ccc(O)cc1O,inactive
3,CC1CCN(CC(CS(=O)(=O)c2ccc([N+](=O)[O-])cc2)N2CCC(C)CC2)CC1 (stereo not given),inactive
4,CCc1ccc(-c2cc(C(=O)Nn3cnnc3)c3ccccc3n2)cc1,inactive
5,Cc1cc(C)cc(NC(=O)c2ccc([N+](=O)[O-])o2)c1,inactive
6,O=C(CS(=O)c1ccc(C(F)(F)F)cc1[N+](=O)[O-])Oc1ccccc1 (stereo not given),inactive
7,Cc1ccccc1-c1nc(CN2CCC(C(=O)NCCCN3CCCC(C)C3)CC2)c(C)o1 (stereo not given),inactive
8,Cc1cc(C)c2nc3nc(C)cc(C)c3c(N)c2c1,inactive
9,Cc1cc(C)c2c(N)c(C(=O)N/N=C/c3ccccc3)sc2n1,inactive
10,Cc1oc(-c2ccc(Cl)cc2)nc1CN1CCC(C(=O)NCCCN2CCCC(C)C2)CC1 (stereo not given),inactive
11,FC(F)(F)c1cc(CCN2CCNC[C@@H]2Cc2ccccc2)cc(C(F)(F)F)c1,inactive
12,O=C(N/N=C\c1ccc([N+](=O)[O-])s1)c1cncc(Br)c1,inactive
13,C#CCCc1ccccc1/C=[N+](/C)[O-],inactive
14,N#C/C(=C(/O)c1ccc([N+](=O)[O-])o1)c1nc2ccccc2[nH]1,inactive
15,O=C(CCl)N1c2ccccc2SCC1c1ccccc1 (stereo not given),inactive
16,O=C(COc1ccc2c(c1)CCC2)N1CCc2ccccc21,inactive
17,O=C(Cn1ncc(Cl)c(Cl)c1=O)N1CCOCC1,inactive
18,CC(=O)Nc1ccc(S(=O)(=O)NC2=C(N3CCN(C)CC3)C(=O)c3ccccc3C2=O)cc1,inactive
19,O=C(Nc1cnc2ccccn2c1=O)c1ccc(F)cc1,inactive
20,CN(C)c1nc(C=C(C#N)C#N)c(Cl)n1-c1ccc(F)cc1,inactive
21,O=[N+]([O-])c1ccc(/C=N/n2cnc3ccccc32)s1,inactive
22,CC1CCCC(NC(=O)NC(=O)CCl)C1C (stereo not given),inactive
23,Cc1ccc(NC(=O)Cn2ncc(Cl)c(Cl)c2=O)cc1S(=O)(=O)N1CCCCC1,inactive
24,Cc1cc(Br)ccc1NC(=O)CNC(=O)Cn1ncc(Cl)c(Cl)c1=O,inactive
25,Cn1nnnc1Sc1ncnc2scc(-c3ccc(C#N)cc3)c12,inactive
26,CCN1c2ccccc2NC2N=C(OC)C(c3ccccc3)C21 (stereo not given),inactive
27,COCCN(CC(=O)NC1CCCCC1)C(=O)/C=C/C(=O)c1ccc(OC)cc1O,inactive

row,Compound,outcome
1,Cc1ccc(-c2c[n+](Cc3ccc(Cl)cc3)c3n2CCC3)cc1,inactive
2,Cc1[nH]c2ccccc2c1C(=O)CCl,inactive
3,CC(C)C(CCNC1CCN(C)CC1)c1ccc(Cl)cc1 (stereo not given),inactive
4,CCN1CCN(C2=C(NS(=O)(=O)c3ccc(Br)cc3)C(=O)c3ccccc3C2=O)CC1,inactive
5,CC1CCC(C(C)C)C(OC(=O)C[n+]2cc(-c3ccc(Cl)cc3)n3c2CCCCC3)C1 (stereo not given),inactive
6,O=C(O)c1cccc(NC(=S)N/N=C/c2ccccn2)c1,inactive
7,Cc1ccc(C(=O)c2no[n+]([O-])c2C(=O)c2ccc(C)cc2)cc1,inactive
8,COc1ccc(C(=O)/C=C/C(=O)N(CC(=O)NC2CCCCC2)Cc2ccccc2)c(O)c1,inactive
9,O=C(Nc1ccc(Cl)c(S(=O)(=O)N2CCOCC2)c1)c1ccc(OCC2CCCO2)cc1 (stereo not given),inactive
10,O=C(Nc1ccccc1N1CCOCC1)c1ccc([N+](=O)[O-])s1,inactive
11,O=C(Nc1nc(-c2ccccn2)cs1)c1ccc(F)c(S(=O)(=O)N2CCOCC2)c1,inactive
12,COc1ccc(/C=C2\SC(=O)N(CCCC(=O)Nc3cc(Cl)ccc3C(=O)O)C2=O)cc1,inactive
13,Cn1cccc1-c1cc(C(=O)N/N=C/c2cc(Br)ccc2O)[nH]n1,inactive
14,CCOC(=O)CSC1=NC(=O)/C(=C/c2ccc(OC)cc2)S1,inactive
15,N/C(=N\OC(=O)c1ccc(Cl)cc1Cl)c1ccncc1,inactive
16,COCc1cc(C)nc2sc(C(=O)Nc3ccc(OC)cc3)c(N)c12,inactive
17,CN1CCN(CCCOc2ccc(-c3ccccc3)cc2)CC1,inactive
18,O=C1c2ccccc2C(=O)N1CCOc1ccccc1,inactive
19,CN=c1scc(-c2ccccc2F)n1/N=C/c1ccc[nH]1,inactive
20,Cc1ccc(NC(=O)CCC(=O)N/N=C/c2ccc([N+](=O)[O-])o2)cc1C,inactive
21,CC1CC(C)C[N+](=C2C=C(N3CCCC3)CC(C)(C)C2)C1 (stereo not given),inactive
22,O=C(Cn1cc(/C=C\[N+](=O)[O-])c2ccccc21)Nc1ccccc1,inactive
23,Cc1ccc(NC(=O)c2ccc([N+](=O)[O-])o2)cc1S(=O)(=O)N1CCOCC1,inactive
24,COc1ccc2oc(C(=O)Nc3ccc(S(=O)(=O)N(C)C4CCN(C)CC4)cc3)c(C)c2c1,inactive
25,CC(Oc1ccccc1)C(=O)Nc1nc(-c2ccccn2)cs1 (stereo not given),inactive
26,C/C(=N\NC(=O)C(C)Oc1ccc([N+](=O)[O-])cc1)c1ccccn1 (stereo not given),inactive
27,CC(C)C(=O)N1CCN(c2ccc(NC(=O)c3ccc([N+](=O)[O-])o3)cc2)CC1,inactive

row,Compound,outcome
1,CC(C)(C)NC(=O)CCN(/N=C/c1ccc([N+](=O)[O-])o1)C1=NS(=O)(=O)c2ccccc21,inactive
2,Cc1c(N=C2C=CC(=O)c3ccccc32)c(=O)n(-c2ccccc2)n1C,inactive
3,COc1cc(/C=N/NC(N)=O)c(Br)cc1OCC(=O)Nc1ccccc1C,inactive
4,COc1cc(CN2CCC(Cc3ccccc3)CC2)cc(OC)c1OC,inactive
5,COc1ccc(S(=O)NC2CCCCC2)c(OC)c1C (stereo not given),inactive
6,O=C(c1nnsc1S(=O)(=O)c1ccc(Cl)cc1)N1CCOCC1,inactive
7,Cc1cc(C)c[n+](C2=C([O-])c3ccccc3C(=O)/C2=N\S(=O)(=O)c2cccs2)c1,inactive
8,O=C(CCl)Nc1cccc(Oc2ccccc2)c1,inactive
9,CC(=O)N1CCc2c(sc(NC(=O)c3ccc([N+](=O)[O-])o3)c2C#N)C1,inactive
10,CN(c1cccc(NC(=O)COc2ccc(Cl)cc2Cl)c1)S(C)(=O)=O,inactive
11,O=C(CC(=O)c1ccccc1)Nc1ccccn1,inactive
12,O=C1Nc2ccc(Br)cc2/C1=C/C(=O)c1ccc2c(c1)OCO2,inactive
13,COc1ccc(/C=N/Nc2cc(C)nc(-n3nc(C)cc3C)n2)c(OC)c1,inactive
14,Cc1ccc(S(=O)(=O)/N=C2\C(=O)c3ccccc3C([O-])=C2n2cc[n+](CCC(C)C)c2)cc1,inactive
15,CCC(=O)N1CCN(c2ccc(NC(=O)c3ccc([N+](=O)[O-])o3)cc2)CC1,inactive
16,CCN(CC)CCNC(=O)c1c(C)n(-c2ccccc2)c2cc(Br)c(OC)cc12,inactive
17,O=C(Cn1ncc(Cl)c(Cl)c1=O)N1CCN(Cc2ccccc2)CC1,inactive
18,O=C(Cn1ncc(Cl)c(Cl)c1=O)c1ccc(Cl)cc1,inactive
19,O=C(COC(=O)CCN1C(=O)/C(=C\C=C\c2ccccc2)SC1=S)Nc1cc(F)ccc1F,inactive
20,CC(C)(C)c1ccc(C(=O)Nc2sc3c(c2C(=O)O)CCC3)cc1,inactive
21,CCN1/C(=C/c2cc[n+](C)cc2)C=Cc2cc(C)ccc21,inactive
22,O=C(Nc1ccc(F)cc1F)c1cc2ccccc2oc1=O,inactive
23,CC1CCC/C=C/C(=O)c2c(O)cc(O)cc2CC(=O)O1 (stereo not given),inactive
24,COc1ccc(C(=O)/C=C/C(=O)N(CC(=O)NC2CCCCC2)Cc2ccccc2OC)c(O)c1,inactive
